Laboratory results from PubChem BioAssay AID1159580 (chemical genetic matrix, 2015).
Hit rate of the full screen: of about 5,500 compounds, about 2,000 (36%) were called active. Roughly 18% stayed inconclusive and do not appear here. No stated cut-off is given here; in the data, active means normalized growth mostly below about 0.91 (no sharp cut-off); inconclusive means no clear call, values can overlap the other calls; inactive means mostly above about 0.92. The list shows a part of the results.

Test: chemical genetic growth profiling, strain panel (AID 1159580);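 further: tested at 20 µM; growth read once vehicle control cultures reached saturation at 30 °C; 1 = growth at the plate median or of vehicle wells; lower values mean less growth of the strain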
Details: S. cerevisiae deletion strains, growth OD
[1] = locus YAR019C, strain CDC15, active compounds read low
[2] = locus YBL105C, strain PKC1, active compounds read low
[3] = locus YBR135W, strain CKS1, active compounds read low
[4] = locus YBR136W, strain MEC1, active compounds read low
[5] = locus YBR160W, strain CDC28, active compounds read low
[6] = locus YDL017W, strain CDC7, active compounds read low
[7] = locus YDL028C, strain MPS1, active compounds read low
[8] = locus YDL101C, strain DUN1, active compounds read low
[9] = locus YDL108W, strain KIN28, active compounds read low
[10] = locus YDL132W, strain cdc53, active compounds read low
[11] = locus YDL214C, strain PRR2, active compounds read low
[12] = locus YDR052C, strain DBF4, active compounds read low
[13] = locus YDR054C, strain cdc34, active compounds read low
[14] = locus YDR226W, strain ADK1, active compounds read low
[15] = locus YDR477W, strain SNF1, active compounds read low
[16] = locus YER123W, strain YCK3, active compounds read low
[17] = locus YER133W, strain GLC7, active compounds read low
[18] = locus YFL009W, strain cdc4, active compounds read low
[19] = locus YFL029C, strain CAK1, active compounds read low
[20] = locus YFR003C, strain YPI1, active compounds read low
[21] = locus YFR019W, strain FAB1, active compounds read low
[22] = locus YFR028C, strain CDC14, active compounds read low
[23] = locus YGR040W, strain KSS1, active compounds read low
[24] = locus YGR052W, strain FMP48, active compounds read low
[25] = locus YGR092W, strain DBF2, active compounds read low
[26] = locus YHR030C, strain SLT2, active compounds read low
[27] = locus YHR079C, strain IRE1, active compounds read low
[28] = locus YHR082C, strain KSP1, active compounds read low
[29] = locus YHR205W, strain SCH9, active compounds read low
[30] = locus YIL147C, strain SLN1, active compounds read low
[31] = locus YJL095W, strain BCK1, active compounds read low
[32] = locus YJL128C, strain PBS2, active compounds read low
[33] = locus YJL157C, strain FAR1, active compounds read low
[34] = locus YJR016C, strain ILV3, active compounds read low
[35] = locus YJR066W, strain TOR1 (second series), active compounds read low
[36] = locus YJR066W, strain TOR1, active compounds read low
[37] = locus YKL048C, strain ELM1, active compounds read low
[38] = locus YKL067W, strain YNK1, active compounds read low
[39] = locus YKL101W, strain HSL1, active compounds read low
[40] = locus YKL193C, strain SDS22, active compounds read low
[41] = locus YKL203C, strain TOR2, active compounds read low
[42] = locus YLR113W, strain HOG1, active compounds read low
[43] = locus YLR133W, strain CKI1, active compounds read low
[44] = locus YLR403W, strain SFP1, active compounds read low
[45] = locus YML070W, strain DAK1, active compounds read low
[46] = locus YMR001C, strain CDC5, active compounds read low
[47] = locus YMR205C, strain PFK2 (second series), active compounds read low
[48] = locus YMR277W, strain FCP1, active compounds read low
[49] = locus YNL006W, strain LST8, active compounds read low
[50] = locus YNL020C, strain ARK1, active compounds read low
[51] = locus YNL161W, strain CBK1, active compounds read low
[52] = locus YNL183C, strain NPR1, active compounds read low
[53] = locus YNL207W, strain RIO2, active compounds read low
[54] = locus YNL222W, strain SSU72, active compounds read low
[55] = locus YNL307C, strain MCK1 (second series), active compounds read low
[56] = locus YOL078W, strain AVO1, active compounds read low
[57] = locus YOL136C, strain PFK27, active compounds read low
[58] = locus YOR061W, strain CKA2, active compounds read low
[59] = locus YOR119C, strain RIO1, active compounds read low
[60] = locus YOR231W, strain MKK1, active compounds read low
[61] = locus YOR329C, strain SCD5, active compounds read low
[62] = locus YPL031C, strain PHO85, active compounds read low
[63] = locus YPL153C, strain RAD53, active compounds read low
[64] = locus YPL204W, strain HRR25, active compounds read low
[65] = locus YPL209C, strain IPL1, active compounds read low
[66] = locus YPL256C, strain CLN2, active compounds read low
[67] = locus YPR025C, strain CCL1, active compounds read low
[68] = locus YPR106W, strain ISR1, active compounds read low
[69] = locus YPR111W, strain DBF20, active compounds read low
[70] = strain NNK1, active compounds read low
[71] = strain TSCII, active compounds read low

Measured: normalized growth

OC(=Cc1nc2ccccc2nc1C=C(O)c1ccc(Cl)cc1)c1ccc(Cl)cc1
inactive: [1] 0.993 | [2] 0.974 | [3] 0.983 | [4] 0.967 | [5] 0.984 | [6] 0.98 | [7] 0.97 | [8] 0.977 | [9] 0.961 | [10] 0.995 | [11] 0.895 | [12] 0.981 | [13] 0.972 | [14] 0.969 | [15] 0.856 | [16] 0.85 | [17] 0.9 | [18] 0.976 | [19] 0.976 | [20] 0.978 | [21] 0.918 | [22] 0.987 | [23] 0.855 | [24] 0.903 | [25] 0.793 | [26] 0.874 | [27] 0.96 | [28] 0.851 | [29] 0.882 | [30] 0.958 | [31] 0.933 | [32] 0.965 | [33] 0.84 | [34] 0.977 | [35] 0.852 | [36] 0.889 | [37] 0.868 | [38] 0.871 | [39] 0.8 | [40] 1 | [41] 0.932 | [42] 0.902 | [43] 0.884 | [44] 0.904 | [45] 0.855 | [46] 0.992 | [47] 0.859 | [48] 0.977 | [49] 0.982 | [50] 0.851 | [51] 0.983 | [52] 0.921 | [53] 0.966 | [54] 0.982 | [55] 0.823 | [56] 0.982 | [57] 0.867 | [58] 0.769 | [59] 0.921 | [60] 0.936 | [61] 0.983 | [62] 0.843 | [63] 0.862 | [64] 0.89 | [65] 0.979 | [66] 0.941 | [67] 0.979 | [68] 0.962 | [69] 0.954 | [70] 0.96 | [71] 0.989

O=C(/C=C/Sc1nc2ccccc2s1)c1ccc(Cl)cc1
inactive: [1] 0.977 | [2] 0.972 | [3] 0.983 | [4] 0.986 | [5] 0.983 | [6] 0.983 | [7] 0.987 | [8] 0.975 | [9] 0.985 | [10] 0.983 | [11] 0.894 | [12] 0.99 | [13] 0.969 | [14] 0.981 | [15] 0.926 | [16] 0.872 | [17] 0.911 | [18] 0.98 | [19] 0.977 | [20] 0.981 | [21] 0.932 | [22] 0.986 | [23] 0.941 | [24] 0.92 | [25] 0.925 | [27] 0.78 | [28] 0.932 | [29] 0.743 | [30] 0.99 | [31] 0.854 | [32] 0.954 | [33] 0.896 | [34] 0.985 | [35] 0.808 | [36] 0.893 | [37] 0.958 | [38] 0.909 | [39] 0.927 | [40] 0.986 | [41] 0.975 | [43] 0.905 | [44] 0.901 | [45] 0.877 | [46] 0.978 | [47] 0.936 | [48] 0.988 | [49] 0.979 | [50] 0.911 | [51] 0.962 | [52] 0.923 | [53] 0.988 | [54] 0.981 | [55] 0.92 | [56] 0.981 | [57] 0.83 | [58] 0.953 | [59] 0.996 | [60] 0.811 | [61] 0.972 | [62] 0.912 | [63] 0.942 | [64] 0.882 | [65] 0.979 | [67] 0.972 | [68] 0.985 | [69] 0.979 | [70] 0.981 | [71] 0.983
active: [26] 0.697 | [42] 0.593 | [66] 0.72
